Data reported in publication PMC5540273 (PLoS ONE, 2017).

tested on: T1, RSK1(Kin.Dom.1-N-terminal); details: concentration: 1 μM, replicates: in singlicate; n = 1
T1 construct: gene RPS6KA1
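Further: KINOMEscan kinase panel screen.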

Row | SMILES | %Inh [%]
1 | COc1cc(Nc2nccc(N3CCC(NC(=O)Nc4cccc(C(C)=O)c4)C3)n2)cc(OC)c1OC (stereo not shown) [GSK1379753] | 15
2 | CCn1c(-c2nonc2N)nc2c(C#CC(C)(C)O)ncc(OCCCCN)c21.O=C(O)C(F)(F)F.O=C(O)C(F)(F)F [GSK507274] | 18
3 | COc1cc(Nc2nccc(-c3c(-c4cccc(NC(=O)c5c(F)cccc5F)c4)nn4ncccc34)n2)cc(OC)c1OC [GSK327238] | 97.3
4 | O=C(Nc1n[nH]c2nc(-c3ccc(O)cc3)ccc12)C1CC1 [SB-710363] | 14
5 | O=c1[nH]cc(-c2ccc(N3CCOCC3)cc2)c2sc(-c3cn[nH]c3)cc12 [GSK2276055] | 29
6 | O=C(Nc1cccc(-c2nn3ccccc3c2-c2ccnc(Nc3cccc(F)c3)n2)c1)c1c(F)ccc(F)c1Cl [GSK357952] | 63
7 | CC(C)c1nc(-c2cccc(NS(=O)(=O)c3c(F)cccc3F)c2F)c(-c2ccnc(Nc3ccc(N4CCOCC4)nc3)n2)s1 [GSK2008607] | 100
8 | CC(=O)N1CCN(c2ccc(Nc3nccc(-c4sc(C(C)C)nc4-c4cccc(NS(=O)(=O)c5cccc(Cl)c5)c4)n3)cn2)CC1 [GSK1660437] | 10
9 | O=C(Nc1cccc(-c2nn3ncccc3c2-c2ccnc(Nc3ccccc3)n2)c1)c1c(F)cccc1F [GSK198271] | 95.3
10 | Cl.c1ccc(-c2ccc3c(Nc4ccc5[nH]ncc5c4)ccnc3c2)nc1 [GW440137] | 20
11 | Cn1cc(-c2[nH]c3cc(NC(=O)[C@H](N)C4CCCCC4)cc4c3c2C=NNC4=O)cn1 | 60
12 | CNC(=O)c1ccccc1Nc1nc(Nc2ccc(N3CCOCC3)cc2)ncc1Cl.Cl [GSK1576028] | 100
13 | c1ccc(-c2cnc3nccnn23)cc1 [AH20685] | 0
14 | CN(C)S(=O)(=O)c1cc(-c2ccc3nccc(-c4cccc(S(N)(=O)=O)c4)c3c2)cnc1N [GSK1669921] | 0
15 | COc1cccc(NC(=O)NC2CCN(c3ccnc(Nc4cc(OC)c(OC)c(OC)c4)n3)C2)c1 (stereo not shown) [GSK1379763] | 12
16 | C[C@@H](Oc1cc(-n2cnc3cc(-c4ccnc(NCCS(C)(=O)=O)c4)ccc32)sc1C(N)=O)c1ccccc1Cl [GSK907232] | 11

Row | SMILES | %Inh [%]
17 | Fc1ccc(-c2ncn(C3CCNCC3)c2-c2ccnc(Oc3ccc(-c4ccccc4)cc3)n2)cc1 [SB-245391] | 27
18 | COc1cccc(C(=O)Nc2cccc(Oc3ccc4nc(NC(=O)C5CC5)cn4n3)c2)c1 | 0
19 | Nc1ncc(-c2cccnc2)c2scc(-c3ccc4c(c3)CCN4C(=O)Cc3ccccc3)c12 [GSK683281] | 21
20 | Cc1occc1-c1ncc(OC[C@@H](N)Cc2c[nH]c3ccccc23)cc1-c1ccc2[nH]nc(C)c2c1.O=C(O)C(F)(F)F [GSK682037] | 7
21 | Nc1n[nH]c2cnc(-c3ccccc3)cc12 [SB-642124] | 23
22 | Cc1ccc(S(=O)(=O)Nc2ccc(Nc3nccc(Nc4cccc5[nH]ncc45)n3)cc2)cc1 [GSK581271] | 1
23 | c1ccc(-c2n[nH]cc2Nc2ccnc3ccccc23)nc1 [GW694077] | 19
24 | COc1ccc(Nc2nccc(NCCNC(=O)c3cc4ccccc4s3)n2)cc1 [GSK1379896] | 0
25 | Cc1ccc(F)c(C(=O)Nc2cccc(-c3nn4ccccc4c3-c3ccnc(Nc4cccc(F)c4)n3)c2)c1F [GSK361061] | 65
26 | CC(C)(C)c1ccc2nccc(Nc3cccc(O)c3)c2c1 [GW856795] | 0
27 | COc1cc(Nc2ncc3c(C)nc(-c4cc5ccccc5[nH]4)n3n2)cc(OC)c1OC [GW869516] | 91.7
28 | COC(=O)Nc1nc2ccc(Oc3ccc(NC(=O)Nc4cc(C(F)(F)F)ccc4F)cc3)cc2n1C.Cl [GW692089] | 0
29 | CCCCc1nn2ncccc2c1-c1ccnc(Nc2ccc(N3CCN(C)CC3)cc2)n1 [GW684941] | 0
30 | O=C(O)C(F)(F)F.O=C(O)C(F)(F)F.O=c1[nH]ccc2nc(N[C@@H]3CCCNC3)nc(Nc3ccc(S(=O)(=O)N4CCOCC4)cc3)c12 [GSK2177277] | 96
31 | Cl.Cl.NCC(C(=O)Nc1cc(Br)c(-c2ccnc3[nH]ccc23)s1)c1ccccc1 (stereo not shown) [GSK1269851] | 6
